{"source": "PubChem BioAssay (EPA / NIEHS)", "note": "Values joined by “and” are separate entries in the source; they are usually repeats but may differ in a detail not shown here. Equal values may be shown once. Some structures have more than one record in an assay (separate samples or runs), and their calls can disagree. Active and inactive are the calls of the source. Rule for the calls: active = hit-call score of the fitted dose curve at least 0.9, where 1 is the maximum; inactive = score below 0.9."}
{"assay": "CCTE_Mundy_HCI_Cortical_Synap_Neur_Matur_SynapseCount: CCTE's Synaptogenesis and Neurite Maturation Assay in rat cortical cells for Synapse Count, Mundy Lab (AID 2284218)", "method": "CCTE_Mundy_HCI_Cortical_Synap&Neurite_Matur is a multiplexed, cell-based-readout assay that uses rat primary cortical cells with measurements taken at 288.33 hours after chemical dosing in a microplate: 96-well plate.CCTE_Mundy_HCI_Cortical_Synap_Neur_Matur_SynapseCount is one of eight components of the CCTE_Mundy_HCI_Cortical_Synap&Neurite_Matur assay. It measures synaptogenesis and neurite maturation related to number of synapses per neuron using High Content Imaging of fluorescently labelled markers.[…] Using a type of morphology reporter, loss -of-signal activity can be used to understand developmental effects.\nCells are plated onto 96 well plates and allowed 2 hr for attachment to the substrate. At days in vitro (DIV) 5, Cytosine Arabinoside (AraC) is added to arrest glial cell growth. Chemicals are dosed and a media change is performed at DIV 7 of differentiation and is continued through DIV 12 when the experiment is terminated. Cells are fixed with […] and Hoechst Dye. Cells are stained using Millipore Mouse anti-MAP2MAB3418 (1:800) and Millipore Rabbit anti-Synaptophysinsc-1750 (1:250) primary antibodies and Alexa Fluor-488 goat anti-mouse and AlexaFluor-546 goat anti-rabbit secondary antibodies to label neuronal cell nuclei, synapses and neurites. A Cellomics ArrayScan VTi HCS Reader is used for automated image acquisition and analysis of neurite outgrowth."}
{"compound": "O=[N+]([O-])c1cc(C(F)(F)F)c(Cl)c([N+](=O)[O-])c1Nc1ncc(C(F)(F)F)cc1Cl", "AC50": "1.06 µM (active)"}
{"compound": "CCOP(=S)(OCC)Oc1cc(C)nc(C(C)C)n1", "outcome": "inactive"}
{"compound": "CC(C)N(C(=O)SCC(Cl)=C(Cl)Cl)C(C)C", "AC50": "23.7 µM (active)"}
{"compound": "CC1=NNC(=O)N(/N=C/c2cccnc2)C1", "outcome": "inactive"}
{"compound": "CCOP(=S)(Oc1cnc(C(C)(C)C)nc1)OC(C)C", "note": "(stereo not drawn)", "AC50": "16.6 µM (active)", "outcome": "inactive"}
{"compound": "CN1COCN(Cc2cnc(Cl)s2)C1=N[N+](=O)[O-]", "outcome": "inactive"}
{"compound": "CCOP(=S)(OCC)Oc1ccc2c(C)c(Cl)c(=O)oc2c1", "outcome": "inactive"}
{"compound": "CCOP(=S)(OCC)Oc1ccc([N+](=O)[O-])cc1", "AC50": "15 µM (active)"}
{"compound": "CCOP(=O)(NC(C)C)Oc1ccc(SC)c(C)c1", "note": "(stereo not drawn)", "outcome": "inactive"}
{"compound": "COP(=O)(OC)OC(Br)C(Cl)(Cl)Br", "note": "(stereo not drawn)", "AC50": "23.2 µM (active) and 9.92 µM (active)"}
{"compound": "CSC1=N[C@@](C)(c2ccccc2)C(=O)N1Nc1ccccc1", "outcome": "inactive"}
{"compound": "CCCSP(=O)(OCC)SCCC", "outcome": "inactive"}
{"compound": "COP(=O)(NC(C)=O)SC", "note": "(stereo not drawn)", "outcome": "inactive"}
{"compound": "CCOC(=O)CC(SP(=O)(OC)OC)C(=O)OCC", "note": "(stereo not drawn)", "outcome": "inactive"}
{"compound": "CN(C)[C@@H]1C(=O)C(C(N)=O)=C(O)[C@@]2(O)C(=O)C3=C(O)c4c(O)cccc4[C@@](C)(O)[C@H]3[C@H](O)[C@@H]12", "AC50": "50 µM (active)"}
{"compound": "CC[C@H](C)[C@H]1O[C@]2(C=C[C@@H]1C)C[C@@H]1C[C@@H](C/C=C(\\C)[C@@H](O[C@H]3C[C@H](OC)[C@@H](O[C@H]4C[C@H](OC)[C@@H](NC)[C@H](C)O4)[C@H](C)O3)[C@@H](C)/C=C/C=C3\\CO[C@@H]4[C@H](O)C(C)=C[C@@H](C(=O)O1)[C@]34O)O2", "AC50": "522 nM (active) and 658 nM (active)"}
{"compound": "CCCCSP(=O)(SCCCC)SCCCC", "AC50": "73.5 µM (active) and 15.5 µM (active)"}
{"compound": "C[N+]1(C)CCCCC1", "outcome": "inactive"}
{"compound": "CC(=NC#N)N(C)Cc1ccc(Cl)nc1", "outcome": "inactive"}
{"compound": "CCOP(=S)(OCC)SCCSCC", "outcome": "inactive"}
{"compound": "CCOP(=O)(SC(C)CC)N1CCSC1=O", "note": "(stereo not drawn)", "outcome": "inactive"}
{"compound": "CCCSP(=O)(OCC)Oc1ccc(Br)cc1Cl", "note": "(stereo not drawn)", "outcome": "inactive"}
{"compound": "CCOP(=S)(OCC)OC(Cl)C(Cl)(Cl)Cl", "note": "(stereo not drawn)", "AC50": "85.8 µM (active) and 15.9 µM (active)"}
{"compound": "COP(=O)(OC)C(O)C(Cl)(Cl)Cl", "note": "(stereo not drawn)", "AC50": "50 µM (active)"}
{"compound": "CCOP(=O)(OCC)Oc1cc(C)nc(C(C)C)n1", "outcome": "inactive"}
{"compound": "S=C1NCCN1", "outcome": "inactive"}
{"compound": "CON=C(C(=O)OC)c1ccccc1CON=C(C)c1cccc(C(F)(F)F)c1", "AC50": "0.664 µM (active)"}
